Laboratory results reported in ChEMBL document CHEMBL3988442, “University of Dundee, Small-Polar-MMV Screening Library” (2021).
About 13,000 (27%) of roughly 48,000 compounds showed an effect of 50% or more. The list shows a part of the results.

test system: Wolbachia pipientis; experiment: Anti-Wolbachia Cell-Based Screen; assay type: functional; parameters: scale not given: in the data most compounds retested in dose-response had high values; details: 5 µM

| Compound | Percent Effect [%] |
| --- | --- |
| Cc1ccc(N2CCc3ncnc(N(C)C)c3CC2)nn1 | 103.7 |
| O=C(Cc1ccc2c(c1)CCC2)NC1CCN(Cc2ccccc2)CC1 | 7.244 |
| COc1nccnc1N1CCC2(CC1)[C@H](O)C[C@@H]2OCCN(C)C | -0.5657 |
| CN(Cc1cc2n(n1)CCNC2)Cc1cc(-c2ccccn2)no1 | -13.42 |
| O=C(NCc1ccccc1F)Nc1ccn(CCN2CCOCC2)n1 | -47.91 |
| CNC(=O)[C@@H](C1CCCCC1)N1CCC[C@H]1C(=O)NC1CC1 | 10.77 |
| c1cnn(CC2CCCN2c2ncnc3sccc23)c1 (stereo not drawn) | -19.57 |
| CCSc1nc(N)c(NC(=O)c2ccc(C)cc2)c(=O)[nH]1 | -2.31 |
| COc1cc2cc(C)c(SCCN3CCCCC3)nc2cc1OC.Cl | 107.6 |
| Cc1cc(C)n(CC(=O)NC2CCCCNC2=O)n1 (stereo not drawn) | -5.953 |
| Cc1ccc(S(=O)(=O)NCCNC(=O)c2ccoc2)cc1F | -0.905 |
| O=C(O)c1cc(-n2cc3c(n2)CCC3)cc(S(=O)(=O)N2CCOCC2)c1 | -7.127 |
| Cc1nccc(NCc2cncc3c2CCN(CCN(C)C)C3)n1 | 100 |
| COCCCN(CCOC)C(=O)Nc1ccc(Br)cc1 | 130.2 |
| CCNC(=O)CN(CC)S(=O)(=O)c1c(Br)cc2[nH]c(=O)oc2c1Cl | -2.285 |
| COCCC1CN(c2nc(-c3ccccc3)nc3c2CCNC3)CCO1 (stereo not drawn) | -17.27 |
| Cc1nn(C(C)C)c(C)c1S(=O)(=O)Nc1ccc(C(=O)O)cc1 | -3.585 |
| CN(C)Cc1ccccc1NC(=O)c1ccc(C#N)cc1 | 4.666 |
| CCOC(=O)N1CCN(C(=O)c2cc(-c3ccccc3F)on2)CC1 | 1.064 |
| Cc1ccc(NCc2ncc(C(C)(C)C)o2)c(Cl)c1 | -11.33 |
| Cc1nc(CN2C(=O)CC[C@@H]3[C@H]2CCN3C(=O)c2ccno2)cs1 | 0.107 |
| Cc1cnn(C2CCCN(C(=O)c3cc(-c4ccccc4C)n[nH]3)C2)c1 (stereo not drawn) | -3.414 |
| O=C(c1ccc(F)c(F)c1)N1CCCC(Nc2ccc(F)cc2)C1 (stereo not drawn) | -4.983 |
| CN1CCO[C@@H]2CN(C(=O)COc3cccc(Cl)c3)C[C@@H]2C1.O=C(O)C(F)(F)F | -8.699 |
| CCCSc1nc(N)c(NC(=O)c2ccc(OC)c(OC)c2)c(=O)[nH]1 | -5.573 |
| CCOC(=O)N1CCN(C(=O)C2CC(=O)N(c3ccccc3Br)C2)CC1 (stereo not drawn) | 18.95 |

| Compound | Percent Effect [%] |
| --- | --- |
| Cn1ccc2cc(C(=O)N3CCOCC3)ccc21 | -3.73 |
| COc1ccccc1Oc1ncccc1CNC(=O)[C@@H](C)NC(C)=O | -4.174 |
| Clc1ccc2oc(C3CCN(Cc4cccnc4)CC3)nc2c1 | -21.47 |
| CC(C)CN(C)S(=O)(=O)c1ccc(Cl)cc1C#N | -10.78 |
| N#CC1COCCN1C(=O)c1ccc2[nH]cnc2c1 (stereo not drawn) | 108.9 |
| O=C(O)C(F)(F)F.O=S(=O)(NC[C@]12COC[C@H]1CN(CCc1ccccc1)C2)C1CC1 | -3.746 |
| Cn1nc(CN2CCCC2)c2c1CN(C(=O)c1cccnc1)CC2.O=C(O)C(F)(F)F.O=C(O)C(F)(F)F | -3.711 |
| COCc1nc(CN2CCOC(CNc3cccnn3)C2)cs1 (stereo not drawn) | 82.18 |
| Cc1ncsc1-c1nnc(C2CCN(Cc3ccc(Cl)cc3)CC2)o1 | 113.6 |
| COC(=O)N1CCCCC1C(=O)N1CCN(c2cccnc2)CC1 (stereo not drawn) | -31.63 |
| CC(C)NC(=O)c1nc2c(s1)CCCN2Cc1ccccc1 | -9.51 |
| Cc1nc(C)n(CC2CCCN(Cc3nc(C)c(C)o3)C2)n1 (stereo not drawn) | 2.327 |
| CCN(CCOC)C(=O)CCc1scnc1C | 1.791 |
| CC(C)Cc1cc(NC(=O)c2ccncc2)n(C)n1 | 97.89 |
| COCCn1c2c(ccc1=O)CCN(C(=O)Cc1cccs1)CC2 | 99.02 |
| Fc1cccc(-c2nc(CN3CCOC(Cn4cncn4)C3)co2)c1 (stereo not drawn) | -2.254 |
| Cn1cc(NC(=O)c2ccccn2)cc(Cl)c1=O | -1.878 |
| CN(C)C(=O)C1(C)CN(Cc2cn(C)c3ccccc23)CCO1 (stereo not drawn) | 120.9 |
| Cc1ccc(C)c(-n2ncc(C(=O)N(C)CCc3ccccn3)c2N)c1 | 159.7 |
| CC(NCc1cnc(C2CCC2)s1)c1ccc(-n2cncn2)cc1 (stereo not drawn) | -68.33 |
| COc1ccc(CN2CCC3(CC2)CC(CC(=O)NC(C)C)CO3)cc1.O=C(O)C(F)(F)F (stereo not drawn) | 102.4 |
| O=C(c1ccccc1F)N1CC(c2nc(-c3ccc[nH]c3=O)no2)C1 | 1.982 |
| CNS(=O)(=O)c1cccc(C(C)NCc2ccco2)c1 (stereo not drawn) | -0.2197 |
| CO[C@H]1CC[C@H]2[C@H]1OCCN2C(=O)c1ccc(C)nc1 | 6.779 |
| O=C(O)C(F)(F)F.O=C(O)C(F)(F)F.c1cncc(COCc2nnc3n2CCN(Cc2cccs2)C3)c1 | -10.65 |
| Cc1ccc(OCc2cccc(C(=O)N(C)CCC#N)c2)cn1 | 10.32 |

| Compound | Percent Effect [%] |
| --- | --- |
| Cn1cnnc1-c1cncc(NCc2cccc3c2OC(C)(C)C3)c1 | -16.61 |
| Cn1cnc2c1CCN(Cc1noc(-c3ccccc3)n1)C2 | 2.267 |
| Cc1nc(CN2C(=O)C[C@@H]3[C@@H]2CCN3S(=O)(=O)C2CC2)cs1 | 97.85 |
| CCCS(=O)(=O)N1CCOC2(COCCN(C(C)=O)C2)C1 (stereo not drawn) | -8.657 |
| COC(=O)CC(NC(=O)c1cccc(N2CCCC2=O)c1)C(=O)OC (stereo not drawn) | -7.194 |
| CCOc1ccc(C(=O)N2CCN(c3nccn3C)CC2)cc1.Cl | 123.5 |
| CCN(CC)CC[C@H]1CN(C(=O)NC2CCCCC2)CC[C@H]1CC(=O)O | -0.6664 |
| CS(=O)(=O)CCCC(=O)Nc1cc(-c2cccc(F)c2F)n[nH]1 | 87.07 |
| CCOc1ccc(C2CC(=O)NCc3nc(N)sc32)cc1CO (stereo not drawn) | 4.923 |
| COc1ccccc1OCC(=O)Nc1ncccc1Cl | -0.249 |
| Cc1cc(C(=O)N2CCN(c3nc4c(C(C)C)cccc4s3)CC2)on1 | 114.6 |
| COc1nc2ccn(CCc3cnccn3)c(=O)c2cc1C#N | -4.634 |
| O=C(NC[C@]1(O)CCN(Cc2ccccc2F)C[C@H]1O)c1c[nH]cn1 | 105 |
| O=C(c1ccccc1OCC1CC1)N1CCCC(n2ccnc2)C1 (stereo not drawn) | 8.934 |
| CS(=O)(=O)c1snnc1C1CCN(Cc2cccc(O)c2)CC1 | 145.1 |
| CS(=O)(=O)c1cccc(C(=O)NCC2Cc3ccccc3O2)c1 (stereo not drawn) | -50.83 |
| O=C(c1ccc[nH]1)N1CCCn2cnc(COCC3CC3)c2C1 | -13.58 |
| COc1ccc(F)cc1S(=O)(=O)NCC(c1cccn1C)N(C)C (stereo not drawn) | -20.36 |
| COCCn1ccc2ccc(NC(=O)NCc3noc(C)n3)cc21 | -17.56 |
| O=C(NC1CC1)[C@H]1C[C@H]2OCC[C@H]2N(CC2CCOCC2)C1.O=C(O)C(F)(F)F | 0.97 |
| CN(C)CCN1C(=O)CCC12CCCN(C(=O)c1cccnc1)CC2.O=C(O)C(F)(F)F.O=C(O)C(F)(F)F (stereo not drawn) | 104.4 |
| CCC(=O)N(CCN(C)C)Cc1ccc(F)c(F)c1 | 182.8 |
| CC1(c2ncc(CN3CCN(c4ncccn4)CC3)cn2)CCCCO1 (stereo not drawn) | 136.6 |
| CC(C)Cc1cc(NC(=O)c2cccnc2)n(C)n1 | 95.88 |
| COc1cccc2c1OCC(C(=O)N1CCN(C3CCCC3)C(=O)C1)C2 (stereo not drawn) | -9.278 |
| CC(C)c1nnc(NCc2cc3n(n2)CCNC3)s1 | 7.297 |

| Compound | Percent Effect [%] |
| --- | --- |
| COc1cc(C(C)NCc2cscn2)ccc1SC(F)F (stereo not drawn) | -37.81 |
| CCN(CC)C(=O)N1CCN(CCc2ccncc2)CC1 | 2.653 |
| CN(CC(=O)N1CCC(Oc2ccccc2)CC1)c1cnccn1 | -0.02384 |
| CC(C#N)CNC(=O)Nc1ccc(-c2cc[nH]n2)cc1 (stereo not drawn) | -10.22 |
| CC1c2ncc(COc3cccnc3)n2CCN1C(=O)Cc1ccco1.O=C(O)C(F)(F)F (stereo not drawn) | 6.97 |
| O=S(=O)(c1ccccc1Cl)N1CCCC(c2ncc[nH]2)C1 (stereo not drawn) | -0.103 |
| CN1CCN(C(=O)N2CCC3(CCCN(C4CCOCC4)C3=O)C2)CC1 (stereo not drawn) | 106.4 |
| CN(Cc1cc(-c2ccccc2)no1)Cc1nccn1C | 8.065 |
| CN(C)c1ncnc2c1CCN(S(=O)(=O)c1cccc(Cl)c1Cl)C2 | -2.011 |
| Cc1cc(NC(=O)CNC(C)(C)c2ccccc2)on1 | 5.655 |
| CSc1nccn1-c1cccc(C(=O)NCCCN2CCOCC2)c1 | 1.615 |
| O=C(NCC1OCCc2cn(CC3CCOCC3)nc21)c1ccncc1.O=C(O)C(F)(F)F (stereo not drawn) | -2.103 |
| Cc1nc(CN(C)C2CCN(Cc3cccc4c3OCCO4)C2)no1 (stereo not drawn) | 98.62 |
| O=C(NCC1CC1)C1CCC2(CN(C(=O)c3ccno3)C2)O1 (stereo not drawn) | -9.78 |
| CN1CCC(N(Cc2ccccc2)C(=O)c2nccn3ccnc23)CC1 | 3.341 |
| Cc1ccsc1CNC(=O)NC1CCCc2c1cnn2CCO (stereo not drawn) | 0.2453 |
| NC(=O)NCC(=O)N1CCC2(CC1)c1ccccc1CC2O (stereo not drawn) | -7.297 |
| CCc1cnc(NCc2nc(COC)no2)nc1 | 3.706 |
| Cc1csc(C2CCCN(C(=O)c3cc(Cl)c[nH]3)C2)n1 (stereo not drawn) | -0.3257 |
| CCn1nnc2c1C(COCCN(C)C)CN(S(C)(=O)=O)C2.O=C(O)C(F)(F)F (stereo not drawn) | -1.029 |
| Cc1cccc2c1OCCCC2NCc1nnc2n1CCCCC2 (stereo not drawn) | -7.858 |
| Cc1cc(C(=O)N(C)Cc2ccn[nH]2)c(NC(=O)C(C)(C)C)s1 | -4.418 |
| CCNC(c1cccnc1)c1ccc(F)cc1F (stereo not drawn) | 101.5 |
| COCCCSc1ccc(NCc2cscn2)cc1 | -5.261 |
| Cc1cnn(CC2CCCN2C(=O)CCc2ccco2)c1 (stereo not drawn) | 108.9 |
